# Assay results reported in PubChem BioAssay AID1508601 (ICCB-Longwood Screening Facility, Harvard Medical School, 2020).
# The campaign covered roughly 5,700 compounds. About 85 (1%) were called active. No stated cut-off is given here; in the data, active means p53-positive nuclei above about 36% (passing the limit was not always enough); inactive means the rest. What follows is part of a selection rich in actives, with near analogues and random picks from the rest.
# How the values were obtained:
# [1] = nuclear p53 accumulation, HPV+ cells – imaging, p53-positive nuclei imaging, 24 h, 48 h (AID 1508601); conditions: 24/48 h
# [2] = target: Cellular tumor antigen p53 (Homo sapiens) (UniProt P04637); assay: as above; conditions: 24/48 h, stronger effect = higher value
# Sequence of Cellular tumor antigen p53 (Homo sapiens) (P04637 whole entry, looked up): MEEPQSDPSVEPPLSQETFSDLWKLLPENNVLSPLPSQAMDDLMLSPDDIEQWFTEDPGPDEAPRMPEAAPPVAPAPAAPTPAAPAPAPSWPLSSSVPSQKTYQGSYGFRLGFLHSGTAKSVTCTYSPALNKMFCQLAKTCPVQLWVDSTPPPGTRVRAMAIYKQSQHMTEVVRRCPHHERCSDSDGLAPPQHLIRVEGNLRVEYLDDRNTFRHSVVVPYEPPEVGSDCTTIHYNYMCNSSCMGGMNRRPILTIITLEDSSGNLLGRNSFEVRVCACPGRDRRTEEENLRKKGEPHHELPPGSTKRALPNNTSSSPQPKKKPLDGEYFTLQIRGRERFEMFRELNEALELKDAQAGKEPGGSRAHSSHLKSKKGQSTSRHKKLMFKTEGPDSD
# [3] = measured here: cell number at 24 h, Library stock concentration: 80 uM
# [4] = measured here: cell number at 24 h, Library stock concentration: 400 uM
# [5] = measured here: cell number at 24 h, Library stock concentration: 2 mM
# [6] = measured here: cell number at 24 h, Library stock concentration: 10 mM
# [7] = measured here: cell number at 48 h, Library stock concentration: 80 uM
# [8] = measured here: cell number at 48 h, Library stock concentration: 400 uM
# [9] = measured here: cell number at 48 h, Library stock concentration: 2 mM
# [10] = measured here: cell number at 48 h, Library stock concentration: 10 mM
# [11] = Library stock concentration: 80 uM
# [12] = Library stock concentration: 400 uM
# [13] = Library stock concentration: 2 mM
# [14] = Library stock concentration: 10 mM
# [15] = measured here: p53 positive nuclei at 24 h, Library stock concentration: 80 uM
# [16] = measured here: p53 positive nuclei at 24 h, Library stock concentration: 400 uM
# [17] = measured here: p53 positive nuclei at 24 h, Library stock concentration: 2 mM
# [18] = measured here: p53 positive nuclei at 24 h, Library stock concentration: 10 mM
# [19] = measured here: cell number at 24 h, Library stock concentration: 3.33 mM
# [20] = measured here: cell number at 48 h, Library stock concentration: 3.33 mM
# [21] = Library stock concentration: 3.33 mM
# [22] = measured here: p53 positive nuclei at 24 h, Library stock concentration: 3.33 mM
smiles,measurement,setting,value
CC(NC(=O)c1cc(Cl)ccc1Oc1ccc(F)cc1)c1ccc(C(=O)O)cc1 (centres undefined),"nuclei count, normalised",[1]; [3],115%
same,"nuclei count, normalised",[1]; [4],119%
same,"nuclei count, normalised",[1]; [5],117%
same,"nuclei count, normalised",[1]; [6],107%
same,"nuclei count, normalised",[1]; [7],117%
same,"nuclei count, normalised",[1]; [8],115%
same,"nuclei count, normalised",[1]; [9],114%
same,"nuclei count, normalised",[1]; [10],108%
same,"p53-positive nuclei, normalised",[2]; [11],0.0152% (inactive)
same,"p53-positive nuclei, normalised",[2]; [12],-0.136% (inactive)
same,"p53-positive nuclei, normalised",[2]; [13],-0.0948% (inactive)
same,"p53-positive nuclei, normalised",[2]; [14],-0.00827% (inactive)
same,"p53-positive nuclei, normalised",[2]; [15],-0.00172%
same,"p53-positive nuclei, normalised",[2]; [16],-0.0227%
same,"p53-positive nuclei, normalised",[2]; [17],-0.0802%
same,"p53-positive nuclei, normalised",[2]; [18],-0.136%
O=C1OC[C@@H](Cc2cccc(O)c2)[C@@H]1Cc1cccc(O)c1,"nuclei count, normalised","[1]; measured here: cell number at 24 h, concentration not given here",111%
same,"nuclei count, normalised","[1]; measured here: cell number at 48 h, concentration not given here",114%
same,"p53-positive nuclei, normalised",[2]; concentration not given here,-0.147% (inactive)
same,"p53-positive nuclei, normalised","[2]; measured here: p53 positive nuclei at 24 h, concentration not given here",-0.118%
COC1C[C@H]2CCC(C)[C@@](O)(O2)C(=O)C(=O)N2CCCC[C@H]2C(=O)OC(C(C)CC2CCC(OP(C)(C)=O)C(OC)C2)CC(=O)C(C)C=C(C)C(O)C(OC)C(=O)C(C)CC(C)C=CC=CC=C1C (some centres undefined),"nuclei count, normalised",[1]; [19],108%
same,"nuclei count, normalised",[1]; [20],105%
same,"p53-positive nuclei, normalised",[2]; [21],-0.656% (inactive)
same,"p53-positive nuclei, normalised",[2]; [22],-0.202%
Cc1c(CN2CCN(C(=O)C(C)O)CC2)sc2c(N3CCOCC3)nc(-c3cnc(N)nc3)nc12 (centres undefined),"nuclei count, normalised",[1]; [3],107%
same,"nuclei count, normalised",[1]; [4],110%
same,"nuclei count, normalised",[1]; [5],89.3%
same,"nuclei count, normalised",[1]; [19],82.6%
same,"nuclei count, normalised",[1]; [6],84.4%
same,"nuclei count, normalised",[1]; [7],113%
same,"nuclei count, normalised",[1]; [8],112%
same,"nuclei count, normalised",[1]; [9],89%
same,"nuclei count, normalised",[1]; [20],84%
same,"nuclei count, normalised",[1]; [10],88.2%
same,"p53-positive nuclei, normalised",[2]; [11],0.00265% (inactive)
same,"p53-positive nuclei, normalised",[2]; [12],-0.106% (inactive)
same,"p53-positive nuclei, normalised",[2]; [13],-0.151% (inactive)
same,"p53-positive nuclei, normalised",[2]; [21],-0.349% (inactive)
same,"p53-positive nuclei, normalised",[2]; [14],-0.157% (inactive)
same,"p53-positive nuclei, normalised",[2]; [15],0.036%
same,"p53-positive nuclei, normalised",[2]; [16],-0.106%
same,"p53-positive nuclei, normalised",[2]; [17],-0.151%
same,"p53-positive nuclei, normalised",[2]; [22],-0.356%
same,"p53-positive nuclei, normalised",[2]; [18],-0.0302%
COc1ccc(-c2nc(N3CCOCC3)c3sc(CN(C)c4ncc(C(=O)NO)cn4)cc3n2)cn1,"nuclei count, normalised",[1]; [3],47.5%
same,"nuclei count, normalised",[1]; [4],43.3%
same,"nuclei count, normalised",[1]; [5],39.6%
same,"nuclei count, normalised",[1]; [19],33.2%
same,"nuclei count, normalised",[1]; [6],31.5%
same,"nuclei count, normalised",[1]; [7],22.9%
same,"nuclei count, normalised",[1]; [8],21.1%
same,"nuclei count, normalised",[1]; [9],24.2%
same,"nuclei count, normalised",[1]; [20],21.9%
same,"nuclei count, normalised",[1]; [10],19%
same,"p53-positive nuclei, normalised",[2]; [11],96.8% (active)
same,"p53-positive nuclei, normalised",[2]; [12],94.6% (active)
same,"p53-positive nuclei, normalised",[2]; [13],98.6% (active)
same,"p53-positive nuclei, normalised",[2]; [21],65.1% (active)
same,"p53-positive nuclei, normalised",[2]; [14],81.6% (active)
same,"p53-positive nuclei, normalised",[2]; [15],77.1%
same,"p53-positive nuclei, normalised",[2]; [16],75.3%
same,"p53-positive nuclei, normalised",[2]; [17],81.2%
same,"p53-positive nuclei, normalised",[2]; [22],43.2%
same,"p53-positive nuclei, normalised",[2]; [18],59%
